Assay [1] in a line: qHTS assay for small molecules that induce genotoxicity in human embryonic kidney cells expressing luciferase-tagged ATAD5 (AID 651632). Also: nearly all actives have a fitted effect of over 15% in size. Also: potency is read from the fitted curve at half-maximal effect. The method in brief:
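HEK293T cells carrying a luciferase reporter tagged to ATAD5 were exposed to compound or DMSO vehicle for 16 hr at 37C, 5% CO2. Amplite was added, and after 30 min at room temperature luciferase activity was read as a marker of ATAD5 induction.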
On the technique in general: qHTS replaces the single test concentration by a dilution series.

Assay [2] is described as follows: qHTS assay for small molecule agonists of the p53 signaling pathway - cell viability (AID 651633; calls by dose curve; also: series mostly up to about 83 µM; nearly all actives have a fitted effect of over 30% in size). The method in brief:
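p53RE-bla cells were treated with compound for 16 hours at 37 C. Cytotoxicity was then measured as CellTiter-Glo luminescence after 30 min at room temperature.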

Assay [3] in a line: qHTS assay for small molecules that induce genotoxicity in human embryonic kidney cells expressing luciferase-tagged ATAD5 - cell viability (AID 651634; calls by dose curve; also: nearly all actives have a fitted effect of over 25% in size; also: potency is read from the fitted curve at half-maximal effect). In a few lines: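 HEK293T cells expressing luciferase-tagged ATAD5 were exposed to compound or DMSO for 15.5 hr at 37C, 5% CO2. Viability was then read as live-cell protease activity by CellTiter-Fluor fluorescence after 30 min at 37C.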

The nature of assay [4]: qHTS assay for small molecule disruptors of the mitochondrial membrane potential - cell viability (AID 720634; calls by dose curve;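 also: human HepG2 liver cancer cells; series mostly up to about 83 µM; nearly all actives have a fitted effect of over 20% in size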). The method in brief:
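HepG2 cells seeded overnight at 37 C, then exposed to compound or DMSO for 1 hr at 37 C, 5% CO2. m-MPI dye added, then CellTiter-Glo for 30 min at room temperature; viability read as ATP luminescence.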

Assay [5] in a line: qHTS assay for small molecule disruptors of the mitochondrial membrane potential (AID 720635). Also: potency is read from the fitted curve at half-maximal effect. The method in brief: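 HepG2 cells exposed to compound 1 hr at 37C, then Mito-MPS dye 30 min. Ratio read of aggregate (540/590 nm) versus monomer (490/535 nm) fluorescence.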
A short description of assay [6]: qHTS assay to test for compound auto fluorescence at 590 nm (red) in HepG2 cells (AID 720674). In a few lines:
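HepG2 cells, 2,000 per well in MEM with 10% FBS, attached overnight at 37 C, then got 23 nL compound or DMSO. After 1 hr at 37 C, 5% CO2, red fluorescence was read at 540/590 nm against Rose Bengal sodium as reference.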

Assay [7] is described as follows: qHTS assay to test for compound auto fluorescence at 535 nm (green) in HepG2 cells (AID 720675).
A short description of assay [8]: qHTS assay to test for compound auto fluorescence at 460 nm (blue) in HEK293 cells (AID 720678). The method in brief: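 Intrinsic compound fluorescence is recorded in live HEK293 cultures after overnight incubation at 37C, 5% CO2, using excitation 405 nm and emission 460 nm. Values are referenced to triamterene.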
Assay [9] in a line: qHTS assay to test for compound auto fluorescence at 590 nm (red) in HEK293 cells (AID 720679). In a few lines:
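Red autofluorescence, HEK293 cells: 2,000 cells/well; attach 4-5 hr 37C; add 23 nL cpd or DMSO; incubate o/n 37C 5% CO2; read Ex540/Em590; Rose Bengal sodium reference.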

A short description of assay [10]: qHTS assay to test for compound auto fluorescence at 535 nm (green) in HEK293 cells (AID 720680).
The nature of assay [11]: qHTS assay to test for compound auto fluorescence at 460 nm (blue) in HEK293 cell free culture (AID 720681). The method in brief:
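Compounds were added to cell-free DMEM with 10% FBS and fluorescence read directly. The blue channel used 405 nm excitation and 460 nm emission, with triamterene as the reference fluorophore.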

Assay [12] in a line: qHTS assay to test for compound auto fluorescence at 535 nm (green) in HEK293 cell free culture (AID 720682). In a few lines:
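Read-out: 485/535 nm fluorescence intensity, calibrated against fluorescein. Medium only (DMEM + 10% FBS, no cells); test compound or DMSO vehicle added by pintool before plate reading.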

Assay [13] is described as follows: qHTS assay to test for compound auto fluorescence at 590 nm (red) in HEK293 cell free culture (AID 720683). In a few lines: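 Cell-free wells of DMEM with 10% FBS received compound, and intrinsic fluorescence was read at excitation/emission 540/590 nm. Values expressed as equivalence to Rose Bengal sodium.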
The nature of assay [14]: qHTS assay to test for compound auto fluorescence at 590 nm (red) in HepG2 cell free culture (AID 720684). The method in brief: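 Compound was pinned into wells holding MEM with 10% FBS and no cells, and red fluorescence was read at Ex/Em 540/590 nm. Signal is expressed as auto fluorescence equivalency relative to Rose Bengal sodium.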
Assay [15] can be described thus: qHTS assay to test for compound auto fluorescence at 460 nm (blue) in HepG2 cell free culture (AID 720685). In a few lines: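 Compound (23 nL) or DMSO pinned into cell-free MEM with 10% FBS; blue fluorescence read at 405/460 nm excitation/emission, expressed as auto-fluorescence equivalency to triamterene.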
The nature of assay [16]: qHTS assay to test for compound auto fluorescence at 535 nm (green) in HepG2 cell free culture (AID 720686).
Assay [17] is described as follows: qHTS assay to test for compound auto fluorescence at 460 nm (blue) in HepG2 cells (AID 720687). The method in brief:
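HepG2 cells in MEM with 10% FBS, attached overnight at 37 C, were exposed to compound or DMSO for 1 hr at 37 C, 5% CO2. Blue fluorescence was read at 405/460 nm, with triamterene as reference fluorophore.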

Assay [18] in a line: qHTS assay for small molecule agonists of the p53 signaling pathway (AID 651631; calls by dose curve; also: nearly all actives have a fitted effect of over 15% in size). The method in brief: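 HCT-116 cells carrying a stable p53 response element–beta-lactamase reporter were plated, rested 5 h at 37 °C, then exposed to compound in DMSO for 16 h at 37 °C; reporter activity was read as FRET substrate fluorescence after 2 h at room temperature.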
The target of assay [19] is Glucocorticoid receptor (Homo sapiens) (UniProt P04150). In words: qHTS assay to identify small molecule agonists of the glucocorticoid receptor (GR) signaling pathway (AID 720691; active = well fitted activation curve with a large enough effect in the signal ratio in the repeat runs, not every such curve was filed as active; the % refers to the signal ratio). In a few lines:
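GR-bla HeLa cells (beta-lactamase reporter under glucocorticoid response element) were plated 4 h at 37 C/5% CO2, given compounds in DMSO, and incubated 18 h at 37 C. LiveBLAzer B/G FRET substrate was added for 2 h at room temperature, then fluorescence intensity read.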

Assay [20] shares this target. The assay is described as follows: qHTS assay to identify small molecule antagonists of the glucocorticoid receptor (GR) signaling pathway (AID 720692; active = well fitted inhibition curve with a large enough effect in the signal ratio in the repeat runs, not every such curve was filed as active; the % refers to the signal ratio). In a few lines:
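GR-bla HeLa cells (beta-lactamase reporter under glucocorticoid response element) were pre-plated 4 h at 37 C, treated with compounds plus 5 nM dexamethasone (final) for 18 h, then read by LiveBLAzer B/G FRET fluorescence after 2 h.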

Each structure is given as a SMILES string. Unmarked numbers belong to inactive results. Inconclusive results are not listed. Activity calls are given as the source filed them. Unless noted, calls follow the shape of the dose curve; as a rule, active = well fitted curve in the direction sought with a large enough effect in the repeat runs; inconclusive = weak or mixed curves; inactive = no such curve, though single readings can be large; an effect the other way counts as inactive or inconclusive.

Glucocorticoid receptor (Homo sapiens), sequence (P04150 whole entry, looked up): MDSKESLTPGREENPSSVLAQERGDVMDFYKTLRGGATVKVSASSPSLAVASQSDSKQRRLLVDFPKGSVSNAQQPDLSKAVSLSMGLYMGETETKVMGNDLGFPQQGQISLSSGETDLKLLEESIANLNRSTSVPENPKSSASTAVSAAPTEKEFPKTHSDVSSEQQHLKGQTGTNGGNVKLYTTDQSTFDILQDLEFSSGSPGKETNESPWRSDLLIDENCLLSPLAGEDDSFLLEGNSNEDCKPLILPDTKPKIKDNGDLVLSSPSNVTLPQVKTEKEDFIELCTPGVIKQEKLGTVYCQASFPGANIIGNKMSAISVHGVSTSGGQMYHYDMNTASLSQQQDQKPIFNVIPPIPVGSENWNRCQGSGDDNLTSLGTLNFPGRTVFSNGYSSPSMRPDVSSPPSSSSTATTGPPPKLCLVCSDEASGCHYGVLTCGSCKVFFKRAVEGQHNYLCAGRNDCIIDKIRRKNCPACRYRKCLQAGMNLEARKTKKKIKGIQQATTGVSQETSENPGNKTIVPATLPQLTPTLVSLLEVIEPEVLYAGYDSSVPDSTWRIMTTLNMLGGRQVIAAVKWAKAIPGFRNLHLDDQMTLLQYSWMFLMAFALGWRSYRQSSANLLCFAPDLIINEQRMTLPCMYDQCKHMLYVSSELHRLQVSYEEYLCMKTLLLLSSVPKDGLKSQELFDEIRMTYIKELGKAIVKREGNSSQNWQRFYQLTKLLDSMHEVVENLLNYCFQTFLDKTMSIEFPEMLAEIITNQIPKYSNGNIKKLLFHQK

With `COc1ccc2nc(S(=O)Cc3ncc(C)c(OC)c3C)[nH]c2c1` (centres undefined), the Potency result in [1], in [2], in assay [3], in [5], in [8] and in assay [11] was “inactive” in each case. In addition, the Potency entry in assay [15] and in [17] was “inactive” in each case. Moreover, the compound was classed as inactive in [4], in assay [6], in assay [7], in assay [9], in assay [10] and in assay [12]. Further, the outcome in assay [13], in [14] and in [16] was inactive.

Consider `O=C(Nc1ccc(C(=O)O)c(O)c1)c1ccccc1`, for which the Potency result in assay [1], in assay [2], in assay [3], in assay [5], in assay [8] and in assay [11] was “inactive” throughout. Further, the Potency entry in assay [15] and in assay [17] was “inactive” each time. For the same compound, the outcome in assay [4], in assay [6], in assay [7], in assay [9], in assay [10] and in assay [12] was inactive. Also, the call in assay [13], in assay [14] and in [16] was inactive.

For `CC(=O)Oc1cccc(O)c1`, the Potency result in assay [18], in assay [1], in assay [3], in assay [8], in assay [11] and in assay [15] was “inactive” throughout. In addition, the Potency result in assay [17] and in assay [19] was “inactive” each time. The outcome in assay [4], in assay [6], in assay [7], in [9], in assay [10] and in assay [12] was inactive. The compound was called inactive in assay [13], in assay [14] and in assay [16].

Take `O=C(O)c1cccc(C[C@@H]2COc3ccc(OCc4nc5cc(F)ccc5s4)cc3[C@@H]2O)c1`: the Potency result in [1], in assay [2], in assay [3], in assay [8], in assay [11] and in [15] was “inactive” throughout. The Potency result in assay [17] and in [19] was “inactive” in each case. The result in assay [4], in assay [6], in [7], in assay [9], in [10] and in [12] was inactive. The result in assay [13], in assay [14] and in assay [16] was inactive. Further, the Potency in assay [5] was 54.5 µM (active).

As to `C=CC(=O)O`, the Potency result in assay [18], in assay [1], in assay [3], in [5], in assay [8] and in assay [15] was “inactive” each time. The Potency result in [17], in [19] and in assay [20] was “inactive” throughout. The compound was called inactive in [4], in assay [6], in assay [9], in [10], in [12] and in [13]. In addition, the outcome in assay [14] and in [16] was inactive.

For the compound `Cc1ccc2c(c1[N+](=O)[O-])C(=O)c1ccccc1C2=O`, the Potency entry in assay [1], in assay [2], in assay [3], in assay [8], in assay [11] and in assay [15] was “inactive” throughout. Besides, the Potency result in assay [17] was “inactive”. Besides, the outcome in [4], in assay [6], in [7], in assay [9], in assay [10] and in assay [12] was inactive. The call in assay [13], in assay [14] and in [16] was inactive. Moreover, the Potency in assay [5] is 1.2 µM (active).

With `Nc1ccc(N=Nc2ccc(N)cc2)cc1`, the Potency entry in [18], in assay [8], in [11], in [15] and in assay [17] was “inactive” in each case. The Potency in assay [1] was 5.44 µM (active); in [3], 27.3 µM (active); in assay [5], 6.85 µM (active). Further, the result in assay [4], in [6], in assay [9], in assay [10], in assay [12] and in assay [13] was inactive. Also, the result in assay [14] and in [16] was inactive.

(Values after PubChem BioAssay (Tox21).)
